# In all, about 1,400 compounds went through this assay and about 30 (2%) were called active. Where a call stands in place of a potency, no number is given. Inconclusive results (about 15%) are left out. This is one part of a sample in which actives are shown more often than they occur. Calls come from the whole dose curve; as a rule, active = well fitted inhibition curve with a large enough effect; inconclusive = small, poorly fitted or top-dose-only effect; inactive = flat fitted curve, though single readings scatter.
# Assay: Firefly Luciferase Counterscreen for Inhibitors of ATXN expression
# Conditions: luminescence; series mostly up to 57.5 µM
# From the text: University of Utah School of Medicine, Salt Lake City, Utah
# Spinocerebellar ataxia type 2 (SCA2) is a multisystem neurodegenerative disease caused by a dominantly acting mutation leading to expansion of a polyQ domain in the ataxin-2 protein (ATXN2). SCA2 patients develop progressive ataxia and later lose function in other neuronal systems. Prominent parkinsonian signs develop in some patients. Like many neurodegenerative disorders, no symptomatic or disease-modifying treatments are known.
# The primary objective of the proposed research is to identify compounds inhibiting ATXN2 expression and to test them for efficacy in SCA2 mouse models. We have developed a cell-based assay paired with an in vivo mouse model using identical luciferase expression constructs. This approach takes advantage of an ATXN2-luciferase transgene, with the luciferase gene flanked by the upstream and downstream portions of the ATXN2 gene. Here we describe a 5-7 dose quantitative high thoroughput screen (qHTS) for compounds lowering ATXN2 expression. We screened the NIH Molecular Libraries Small Molecule Repository (MLSMR) and NCGC's mechanistically annotated (MIPE) and drug repurposing (NPC) collections of compounds for lowering expression of an ATXN2-luciferase reporter in HEK-293 cells. The assay is a multiplexed cell viability assay to ensure target reduction in the absence of cytotoxicity. Secondary qHTS assays included a CMV-luciferase reporter expressed in HEK-293 cells as well as a biochemical assay using recombinant luciferase to detect inhibitors of the reporter enzyme. Compounds that inhibit ATXN2 expression but is not cytotoxic were selected for confirmatory and secondary screens.
# PROTOCOL TABLE (as described by Inglese J, Shamu CE and Guy RK. 2007)
# SEQUENCE No. (e.g., 1, 2, 3, etc.); […] (e.g., Cells, Incubation, Reagent, etc.); VALUE; DESCRIPTION.
# 2; Compounds; 23 nL; Kalypsis pintool (Wako USA) equipped with a 1536-well pin head.
# 3; Enzyme; 1 uL; recombinant firefly luciferase (prepared in 50 mM Tris HCl pH7.5, 10 mM MgCl2, 0.05% BSA, 0.01% Tween20) at final concentration of 10 nM. Wells containing buffer only were used as control (set as 100% inhibition when normalizing data).
# 4; Incubation; 10 min; room temperature.
# 5; Detection; Luminescence; Viewlux plate reader (PerkinElmer).
# NOTES (numbers refer to Sequence numbers above)
# 1. Luciferase substrate is added to 1536 well, Greiner white assay plate. Evaporation was prevented by covering assay plates with metal lids containing holes to allow gas diffusion.
# 2. Compounds were added in a dose response manner with the final concentrations of 57, 11.4, 2.28, 0.46, 0.091, 0.018, 0.0037 uM. Vehicle-only plates, with DMSO being pin-transferred to columns 5-48, were inserted uniformly at the beginning and the end of each library to monitor and record any shifts in assay performance.
# 3. Recombinant firefly luciferase (10 nM final concentration) is added to the assay plate.
# 5. End-point luminescence is then measured on the Viewlux (PerkinElmer) imager equipped with a clear emission filter using a 2 sec exposure.
# Inglese J, Shamu CE and Guy RK, Reporting data from high throughput screening of small molecule libraries, Nature Chemical Biology, 2007, 3(8): 438-441. doi.org/10.1038/nchembio0807-438.
# Potency is the fitted concentration of half-maximal effect.
row,Structure (SMILES),Potency
1,Cc1c(C(=O)N2c3ccccc3Sc3ccccc32)cccc1[N+](=O)[O-],inactive
2,C(=NN1CCCCCC1)c1ccc2ccccc2n1,0.1 µM (active)
3,Cc1ccccc1N=Nc1ccc(O)c2ncccc12,inactive
4,O=C(/C=C/c1ccco1)Oc1cc(Br)cc(/C=N/NC(=O)c2ccccc2O)c1,12.6 µM (active)
5,COc1ccc(C(=O)c2sc(Nc3ccccc3)nc2N)cc1OC,inactive
6,COc1ccc(/C=C2\CN(Cc3ccccc3)C/C(=C\c3ccc(OC)c(O)c3)C2=O)cc1O,inactive
7,CN1CCCC1CCOC(C)(c1ccccc1)c1ccc(Cl)cc1 (stereo not given),inactive
8,COc1cc(/C=C(/C#N)C(=O)NCCc2c[nH]c3ccccc23)ccc1OCc1ccccc1F,inactive
9,CC(=O)Oc1ccc(C23c4ccccc4C2(OC(C)=O)c2cc(OC(C)=O)ccc23)cc1 (stereo not given),inactive
10,Cc1ccc(N=Nc2ccc(O)c3ncccc23)cc1,inactive
11,O=C(CCCOc1ccc(Cl)cc1Cl)N/N=C/c1ccccc1O,inactive
12,Cc1cc2oc3cc(NCCC4CCCN4C)ccc3c(=O)c2cc1C (stereo not given),10 µM (active)
13,O=C(Nc1nc(-c2ccccn2)cs1)c1ccccc1-n1cnnn1,inactive
14,COc1ccc(CC2C(=O)NC(C)C(=O)N(C)C3Cc4ccc(cc4)Oc4cc(ccc4O)CC(C(=O)NC(C)C(=O)NC(C)C(=O)N2C)N(C)C3=O)cc1 (stereo not given),inactive
15,Cc1ccccc1C(=O)N/N=C/c1ccc([N+](=O)[O-])s1,3.55 µM (active)
16,CC(Oc1ccc(F)cc1)C(=O)Nc1nc(-c2ccccn2)cs1 (stereo not given),inactive
17,CCc1ccccc1OCC(=O)Nc1nc(-c2cccnc2)cs1,inactive
18,Cc1cccc(OCC(=O)Nc2ccc3c(c2)nc(CCN2CCN(c4ccccn4)CC2)n3C)c1,inactive
19,CCN1CCN(C(c2ccc(C(F)(F)F)cc2)c2ccc3cccnc3c2O)CC1 (stereo not given),inactive
20,Cc1cc2sc3ccc(C#CC4(O)CCCCC4)cc3c(=O)c2cc1C,0.251 µM (active)
21,COc1ccc2oc(/C=C/N(C)C)c(C(=O)c3ccc(Cl)cc3)c2c1,inactive
22,CCOc1ccc(-n2c(-c3ccccc3)c[n+]3c2CCCCC3)cc1,inactive
23,COc1cccc(/C=N/NC(=O)Cn2nc(C)c([N+](=O)[O-])c2C)c1O,inactive
24,Cc1cc2oc3ccc(NCCC4CCCN4C)cc3c(=O)c2cc1C (stereo not given),6.31 µM (active)
25,COc1cccc(/C=N/NC(=O)c2c(C)nc3ccc(Cl)cn23)c1O,inactive

row,Structure (SMILES),Potency
1,COc1ccc2sc(-c3ccc(SC)cc3)c(-c3ccc(O)cc3)c2c1,inactive
2,CCN1C(=O)/C(=C/c2nc3ccccc3c(=O)n2-c2ccccc2)c2ccccc21,inactive
3,COc1ccc(-c2csc(NC(=O)C3CCN(c4ncnc5sc(C)c(C)c45)CC3)n2)cc1OC,inactive
4,Oc1c(C(Nc2cccc(C(F)(F)F)c2)c2ccncc2)ccc2cccnc12 (stereo not given),inactive
5,Cc1cc(N/N=C/c2ccccc2[N+](=O)[O-])nc(-n2nc(C)cc2C)n1,inactive
6,O=C(CSc1nnc(-c2ccc(Br)cc2)o1)Nc1cccc(C(=O)O)c1,3.98 µM (active)
7,CCCCOc1ccc(C(=O)NNC(=S)NC(=O)CC)cc1,inactive
8,CC(=O)Nc1ccc(CNc2nc(NC(C)C)nc3cc(-c4ccccc4)sc23)cc1,14.1 µM (active)
9,CC(=O)Nc1cccc(-c2ccnc3c2CC(C)(C(=O)Nc2cccc(Oc4ccccc4)c2)O3)c1 (stereo not given),inactive
10,CCC(=O)NNC(=S)NC(=O)c1ccc(C)cc1,inactive
11,NC(Cc1ccccc1)c1csc(Nc2ccc(C(F)(F)F)cn2)n1 (stereo not given),inactive
12,O=C(Nc1nc(-c2ccccn2)cs1)c1ccc(F)c(S(=O)(=O)N2CCOCC2)c1,inactive
13,CC(CCc1ccccc1)NC(=O)c1ccc(C(=O)NC(C)CCc2ccccc2)cc1 (stereo not given),inactive
14,COc1ccc(-c2oc3c(OC)c(OC)c(OC)c(O)c3c(=O)c2OC)cc1OC,inactive
15,CC[n+]1ccccc1/C=C1\Sc2ccc(C)cc2N1C,inactive
16,Cc1ccc(-c2cn(-c3ccc(OC(F)F)cc3)c3[n+]2CCCCC3)cc1,inactive
17,COC(=O)c1c(NC(=O)c2ccc([N+](=O)[O-])o2)sc2c1CCN(C(C)C)C2,inactive
18,O=C(CN1CCCC1)N/N=C/c1c(O)ccc2ccccc12,inactive
19,COc1ccc(CC(N)c2csc(NC(=O)c3ccccc3OC)n2)cc1 (stereo not given),inactive
20,CCc1ccc(NC(=O)COc2ccc(/C=C(/C#N)c3nc4ccccc4[nH]3)cc2OC)cc1,inactive
21,COc1ccc(CSCC(=O)N/N=C/c2ccccc2O)cc1,inactive
22,CC(C)[C@H](NC(=O)c1ccc(C(C)(C)C)cc1)C(=O)N1CCN(Cc2ccc3c(c2)OCO3)CC1,inactive
23,CC(=NNc1nc2ccccc2o1)c1ncccn1,14.1 µM (active)
24,O=C(NCc1ccccc1)c1ccc(C(=O)N(C2CCCCC2)C2CCCCC2)cc1,inactive
25,O=C(CNC(=O)c1ccccc1Br)N/N=C/c1ccccc1O,inactive

# Reference: PubChem BioAssay AID1745846 (National Center for Advancing Translational Sciences (NCATS), 2022)
